Experimental data from article PMC13494018.

Target: VTCN1, Q7Z7D3
Sequence (Q7Z7D3 whole entry): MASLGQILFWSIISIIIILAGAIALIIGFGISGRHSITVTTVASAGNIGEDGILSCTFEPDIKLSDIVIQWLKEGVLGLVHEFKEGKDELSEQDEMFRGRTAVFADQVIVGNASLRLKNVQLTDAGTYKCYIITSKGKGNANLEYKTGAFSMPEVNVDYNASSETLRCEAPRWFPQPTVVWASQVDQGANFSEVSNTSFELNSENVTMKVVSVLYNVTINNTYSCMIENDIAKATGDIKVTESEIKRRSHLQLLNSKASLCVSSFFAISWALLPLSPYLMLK

| Binder | binding in a display sort |
| --- | --- |
| design_598_15ab41e9-cad4-4381-8935-81f74b313fe8_1360_dldesign_0_cycle1_af2pred (protein) DPAQAAFTAKAKERAEQLKALAKEFPEEAEKLTKLAEEGLKLAAGDAETQKKAAEKLQEAYELAAEARAKKA | not found (inactive) |
| design_598_15ab41e9-cad4-4381-8935-81f74b313fe8_1028_dldesign_0_cycle1_af2pred (protein) SDEKLAAEASQVGLELKAEVKAGNANPEIKEKLSKEALEKAEKAVKEFEKKSPAAGKVAKEMLKKIKEAAKE | not found (inactive) |
| design_598_15ab41e9-cad4-4381-8935-81f74b313fe8_1188_dldesign_0_cycle1_af2pred (protein) KEEEEKKKEEEWKKKADAEAAIEQGKNALEAAKKDPSKAKEAAKVAKKLAKRAPEAKEELEKIAKEAEAIGKA | not found (inactive) |
| design_598_15ab41e9-cad4-4381-8935-81f74b313fe8_1446_dldesign_0_cycle1_af2pred (protein) IDSKKASELIREAVRNAQKAGEIAKSLPNGEEIKKRVAEALLLAIDPETAEEGIKLLEELAKEAEELNPEAGKHIKEAAEHLKKFAEL | not found (inactive) |
| design_598_15ab41e9-cad4-4381-8935-81f74b313fe8_2343_dldesign_0_cycle1_af2pred (protein) ASEELWKKAQEIATKAVAAAQARYAAEGKYEELDKDIDKIYELAVEAAKEGEEGLKKLEEMRKEAEEAAKKALEAA | not found (inactive) |
| design_598_15ab41e9-cad4-4381-8935-81f74b313fe8_1541_dldesign_0_cycle1_af2pred (protein) AEQEKKDEEYKEKAKKGEELAKKAKERAEKNKDDKGVLGSQAELAEHIAKALKKAAEEASEEVKPELKAAAEKAKKVAKYAEELA | not found (inactive) |
| design_598_15ab41e9-cad4-4381-8935-81f74b313fe8_1042_dldesign_0_cycle1_af2pred (protein) NLEELIKKAIKAAEKGDAKGAVTYVMDAGAEAGDMKLAVEVGRKIQELLATDPAAGKAASAALIKEAGKKFL | not found (inactive) |
| design_598_15ab41e9-cad4-4381-8935-81f74b313fe8_1476_dldesign_0_cycle1_af2pred (protein) SEEKKKEEEKKVKEAEKLAKKAKEAAKKGDVKTAKEYYEKAKKIAKEVKKEGSKELATKAANAAQEAYQAYREAEAKA | not found (inactive) |
| design_598_15ab41e9-cad4-4381-8935-81f74b313fe8_1784_dldesign_0_cycle1_af2pred (protein) ADEEGKKLVKEKLEEAKKALEKAKAGDKKEALDAASTATRNAHKIEAFAKAVPVSEEVVKLAKEAVKELEKYEEKAAKLLAK | not found (inactive) |
| design_598_15ab41e9-cad4-4381-8935-81f74b313fe8_2338_dldesign_0_cycle1_af2pred (protein) AEEKAKELYAKGEKLYKEGLKADKETGKEYFTKAAEYFKAAAEEFKKAGNVVGAGYAESKAERAKEAAELL | not found (inactive) |
| design_598_15ab41e9-cad4-4381-8935-81f74b313fe8_2059_dldesign_0_cycle1_af2pred (protein) GEKEELKEKAKKLKELAKKAVEKAKKAAEENPEAKPLAEKAKELAEEAIKLAEEGTKESLEKAAKILQELREVTAEAEFIARKG | not found (inactive) |
| design_598_15ab41e9-cad4-4381-8935-81f74b313fe8_2441_dldesign_0_cycle1_af2pred (protein) AKEKAEELAKKAREGIERAERRVEEGKKKSKKDAAIYSYSAAELLDSVAAGIVKELLKEDPELGKKVAEEVEKAREEALKEAEKYES | not found (inactive) |
| design_598_15ab41e9-cad4-4381-8935-81f74b313fe8_887_dldesign_0_cycle1_af2pred (protein) GEEKSRAAAEALRAATRAVRAAAATAAAADPATAAAVRAAWAAAVKADDLADAEAALRAAAAAATDPATRALLNAAADAYATIAAIA | not found (inactive) |
| design_598_15ab41e9-cad4-4381-8935-81f74b313fe8_1419_dldesign_0_cycle1_af2pred (protein) DIAKVTQQAQEELTEYAFKVPELKEEFDAARKESVKLGKEGASTSPEAAEKASKEIKKITEEMKKKAEEAL | not found (inactive) |
| design_598_15ab41e9-cad4-4381-8935-81f74b313fe8_1361_dldesign_0_cycle1_af2pred (protein) DETKKALAEMSELRHQLDAEAKWYEKHAKESEKYKEAAKEAKEGADYAKKALKKAKEGTPEEALKAAKEALEELKKKEEKVEKLFKEA | not found (inactive) |
| design_598_15ab41e9-cad4-4381-8935-81f74b313fe8_1370_dldesign_0_cycle1_af2pred (protein) AEFAVKILETLAERVPPEYAVVAREAAEIVKEKGAEGAREAARLVREAAERNPELPEEHRKAMLNAARVLEILAEAE | not found (inactive) |
| design_598_15ab41e9-cad4-4381-8935-81f74b313fe8_2408_dldesign_0_cycle1_af2pred (protein) ELELLKERAELYERAAKAAEAGKLGAGIRLAAIAEDLIDLELGKKKEKELKASSREEALKILKKEAEKYKAKAKELA | not found (inactive) |
| design_598_15ab41e9-cad4-4381-8935-81f74b313fe8_1154_dldesign_0_cycle1_af2pred (protein) EKAKKAAEYSSEAAKHAIKAAKLLKEAGAPQEVLNLLQEAIVNMDKAAEYYAAAMEAAKKNPELGPEIQAELKKAEEHTKKANELL | not found (inactive) |
| design_599_7ce25d4d-e004-4b84-a16f-baf856d943ab_135_dldesign_0_cycle1_af2pred (protein) MEEEEGEKKVEEAKKKLSAALYEYADMSVNEETLKEGRKKVEEAVKEALELGKKSTPETAEKLKKAAEKALKVAERIEEAS | not found (inactive) |

| Binder | binding in a display sort |
| --- | --- |
| design_598_15ab41e9-cad4-4381-8935-81f74b313fe8_2011_dldesign_0_cycle1_af2pred (protein) KLEEYKKKIKEKAKEMGKSLDPEERKKLLEEIKKLAKEASKELGEKEEIEKFAAEEAHEGLEQASENRFKS | not found (inactive) |
| design_598_15ab41e9-cad4-4381-8935-81f74b313fe8_801_dldesign_0_cycle1_af2pred (protein) AEKEKKIEELEAKAKEYEAKGKAAEAAGDYKTAAEYYEKAADAYLEMAKVDPEKAEEYIKKAQELYRKSIQYEAKASAA | not found (inactive) |
| design_598_15ab41e9-cad4-4381-8935-81f74b313fe8_1648_dldesign_0_cycle1_af2pred (protein) KKEEAKKELLEKVKKLEEEGEKLLEEKTPKEARAKALEKGKEIMKEAEKAIKDPETKEAGKEAKKKAAEAMAKLYEKAAEKEAKE | not found (inactive) |
| design_598_15ab41e9-cad4-4381-8935-81f74b313fe8_1691_dldesign_0_cycle1_af2pred (protein) DKEAEAKKIEAAAKKNAEAALADAEKAKEYAKAGDKSKAKQYSESAKIYLELAGTAAKKGAGYPTAPEIKKLYEDTKAKVEEILKEA | not found (inactive) |
| design_598_15ab41e9-cad4-4381-8935-81f74b313fe8_686_dldesign_0_cycle1_af2pred (protein) SPTEMQEALTDADGYAVLAKNAGIEEVAKKAKEAAKKIKELIKQARADPSKAPELAKKAKELAKEAEKEFEKAKKEFE | not found (inactive) |
| design_598_15ab41e9-cad4-4381-8935-81f74b313fe8_2298_dldesign_0_cycle1_af2pred (protein) SKKAEQTLFRAEALGEAVTEAAEQLDPALGARVRERAKELIERAKKDGTLEAAEKALEEMRRLAEEVRAAIEAA | not found (inactive) |
| design_599_7ce25d4d-e004-4b84-a16f-baf856d943ab_80_dldesign_0_cycle1_af2pred (protein) SKAAEKAEAQKAKEEATKAAEEAAKEAKKAGLEDLAKYLENAKKTADAKAQASSDPAEAKKYYEKYKATATRLLEDLKKAE | not found (inactive) |
| design_599_7ce25d4d-e004-4b84-a16f-baf856d943ab_160_dldesign_0_cycle1_af2pred (protein) AVKEQTEKTVAATRAAAEAVPEYGEELEKGARVIERLVKDGFLEGAIDVANAIAKFSREVAAEVSEEQAAILKEAADLAEELAKLAK | not found (inactive) |
| design_598_15ab41e9-cad4-4381-8935-81f74b313fe8_1677_dldesign_0_cycle1_af2pred (protein) DVAALIAKAAALVDDPSKAAEALKYLVAAREKALSEGDAAALKQIAAVAAEGAKKAPPEYAKGFKLLANTAKSIAEDLEK | not found (inactive) |
| design_598_15ab41e9-cad4-4381-8935-81f74b313fe8_273_dldesign_0_cycle1_af2pred (protein) SMAKKIEEGKKLAEELREAVRTAQAIGARLDALVAADPSVAPLATEIRAKASEAIFKIADGKEEEGKALMEEATALAAAAEAAAAAAA | not found (inactive) |
| design_598_15ab41e9-cad4-4381-8935-81f74b313fe8_1412_dldesign_0_cycle1_af2pred (protein) DSPAMQLNEALTDAKYAADKIKEVDPSLAPEAQALYDKVKALLEKARKGDAATVAAAAKEAKALAEQAEKLLKQAKERAKKA | not found (inactive) |
| design_598_15ab41e9-cad4-4381-8935-81f74b313fe8_1727_dldesign_0_cycle1_af2pred (protein) SAAQLAASAKGRLLAVADYARAKGISEEAAELAEKAAEADVATAAELAEKAAKLLEEAGDEKLAERARKAAEKLKKAAKE | not found (inactive) |
| design_598_15ab41e9-cad4-4381-8935-81f74b313fe8_1756_dldesign_0_cycle1_af2pred (protein) GFKEEAEKKMEKVLEEAKKASVKEAATIVREAYAELKGIGHLLEKKGKKEEGKFAEEVAKKVLEEGKKIVEEKAAA | not found (inactive) |
| design_598_15ab41e9-cad4-4381-8935-81f74b313fe8_1969_dldesign_0_cycle1_af2pred (protein) AAAAAKKAQAKKLVGLGLFYYLDYLAGGPESSKEKGDAYYAAAAALDPATAAEAKAKADKIAARFKKDVEEAKK | not found (inactive) |
| design_598_15ab41e9-cad4-4381-8935-81f74b313fe8_1668_dldesign_0_cycle1_af2pred (protein) KEKVKKELEESKKELEKTLEKIKELVSSLPEEEREALAKGLVDPKTALEAAKKIAEAVGKEGANAAQEAISERRAIEQYEKILE | not found (inactive) |
| design_598_15ab41e9-cad4-4381-8935-81f74b313fe8_790_dldesign_0_cycle1_af2pred (protein) MEKEAEKFAEEGKKKVEELKKKLEENKDNAEKNEELAKKARELAKEFEEEGKKAPEEMRKKLAEIAQEAREVAAEAKGLAIIAKEK | not found (inactive) |
| design_598_15ab41e9-cad4-4381-8935-81f74b313fe8_2180_dldesign_0_cycle1_af2pred (protein) AEAAEKAAAKAVINEAYDLLGSSTAEEALKYAEEKAKEAKAAGKKIVADAAEKTAKVLKRIAEDEKEAKK | not found (inactive) |
| design_598_15ab41e9-cad4-4381-8935-81f74b313fe8_1538_dldesign_0_cycle1_af2pred (protein) KEEAKKKVEEARKLVEEAKKLIEKGEYEKGLKLAEEAAELAHKTSVKYGAGEAEKVYKEASKVISLAWAKLAEAKK | not found (inactive) |
| design_598_15ab41e9-cad4-4381-8935-81f74b313fe8_1263_dldesign_0_cycle1_af2pred (protein) GMEEIEKRNEEVKKKAEELKKQVEKAEKLAEKGDPEGKKLAEETKKKAIELAKSNPEAEPEVKTEITEIAVEAQGIEHLMKIK | not found (inactive) |
